# Rows were chosen to be rich in hits. Some 7.5% of all compounds tested hit in one or more screens of this group.
# FLuc counter – firefly luciferase modulation, counter-screen for miR-21 project; P08659; purified FLuc, Km substrates, luminescence inhibition; Potency, µM (highest dose often 57.5 µM), without a hit: top-dose activity change, negative = inhibition, usual class: inhibitors; 6.9% of 360,000 active;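 also: plate controls were vehicle for no effect and reference inhibitor for full effect; nearly all actives have a fitted effect of over 55% in size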
# Target sequence (P08659 whole entry, looked up): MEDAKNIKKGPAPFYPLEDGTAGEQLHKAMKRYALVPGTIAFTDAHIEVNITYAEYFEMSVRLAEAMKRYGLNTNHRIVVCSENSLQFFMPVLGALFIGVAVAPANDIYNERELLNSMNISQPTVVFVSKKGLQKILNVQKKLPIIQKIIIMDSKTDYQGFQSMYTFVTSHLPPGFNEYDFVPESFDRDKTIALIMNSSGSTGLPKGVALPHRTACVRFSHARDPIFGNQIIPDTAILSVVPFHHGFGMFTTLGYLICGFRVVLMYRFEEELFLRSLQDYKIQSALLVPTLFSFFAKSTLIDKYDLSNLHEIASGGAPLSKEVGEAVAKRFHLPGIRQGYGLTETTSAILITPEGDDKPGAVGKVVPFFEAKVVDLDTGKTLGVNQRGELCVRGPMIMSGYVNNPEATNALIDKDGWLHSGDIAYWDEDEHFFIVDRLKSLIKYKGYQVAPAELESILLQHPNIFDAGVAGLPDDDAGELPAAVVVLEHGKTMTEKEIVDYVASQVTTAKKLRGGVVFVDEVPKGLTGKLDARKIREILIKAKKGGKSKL
#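 Purified P. pyralis luciferase (10nM final) with 10uM D-luciferin and 10uM ATP (Km levels) in 50mM Tris acetate pH 7.5, 10mM Mg acetate, 0.01% Tween-20, 0.05% BSA; qHTS 6-point titration, ~60 µM downward; luminescence read.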
# ELG1 genotoxic – genotoxicity induction in ELG1-luciferase HEK293T cells; HEK293T ELG1-luciferase reporter, luminescence, 16 h; Potency, µM (doses to about 46 µM), inactives show at the top dose activity change, positive = activation, actives largely listed as activators; 1.3% of 330,000 active; also: % of control where 0% means no effect; nearly all actives have a fitted effect of over 60% in size
#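 DMSO vehicle served as control against compound-treated ELG1-luciferase HEK293T cells; exposure lasted 16 hr at 37 °C and 5% CO2, followed by ONE-Glo luminescence detection after 30 min.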
# Rab9 promoter act – activates the Rab9 promoter; Huh7 Rab9 promoter-luciferase reporter, luminescence, 24 h; Potency, µM (top dose mostly 9.22 µM), for the others: at the highest dose activation, negative = inhibition, actives largely listed as activators; 2.8% of 320,000 active; also: % of control where 0% means no effect; nearly all actives have a fitted effect of over 60% in size
#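 Measured in stably transfected Huh7 cells bearing a Rab9 promoter–luciferase construct: 24 h compound treatment at 37 °C, followed by luminescence detection.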
# SMN2 splice up – increases expression of the SMN2 splice variant. HEK293 SMN2-luciferase splicing reporter, luminescence, 30-36 h. Potency, µM (series often up to 46.1 µM), for the others: at the top dose activity change, positive = activation, usual class: activators. 2.8% of 210,000 active; also: % of control where 0% means no effect; nearly all actives have a fitted effect of over 55% in size
#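 HEK293 cells carry an SMN2 […]–luciferase reporter in which exon 7 inclusion puts luciferase in frame. Cells were plated 10-12 h before compound addition, then incubated 30-36 h at 37C. ONE-Glo luminescence was read; sodium butyrate at 4.5 mM final served as control.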
# NPC1 promoter act – activators of NPC1 promoter; Huh7 NPC1 promoter luciferase reporter, 24 h; Potency, µM (top dose mostly 9.22 µM), for inactives: top-dose activation, hits mostly activators; 2.4% of 320,000 active; also: % of control where 0% means no effect; nearly all actives have a fitted effect of over 60% in size
#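 Quantitative HTS used a cell-based reporter: Huh7 cells stably bearing the NPC1 promoter upstream of luciferase were treated with compounds for 24 h, and promoter activation was read as luminescence.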
# * hit, by the source's call; ? = inconclusive; . = no result shown; [ ] = dose if it differs, or a comment. Calls follow the shape of the dose curve; as a rule, active = well fitted curve in the direction sought with a large enough effect; inconclusive = small, poorly fitted or top-dose-only effect, or another doubt; inactive = no such curve, though single readings can be large; an effect the other way counts as inactive or inconclusive. Potency is read from the fitted curve at half-maximal effect.
SMILES,FLuc counter,ELG1 genotoxic,Rab9 promoter act,SMN2 splice up,NPC1 promoter act
COC(=O)C1C(c2ccc(OC)cc2)C(C(=O)OC)S(=O)(=O)C(CCN2CCCCC2)S1(=O)=O (configuration not stated),1%,0%,-1%,3%,-7%
Cc1ccccc1C(=O)N/N=C/c1ccccn1,8.5µM*,26µM*,4µM*,11µM*,3.2µM*
O=C(Nc1ccc2ccccc2n1)c1ccccc1Br,3.4µM*,?,3.5µM*,.,?
O=c1[nH]nc(-c2ccc(OCc3ccc(Cl)cc3Cl)cc2)o1,?,8%,-3%[1.84 µM],.,-4%
C=CCN=Cc1sc2ccc(OCC)cc2c1O,8.5µM*,?,2.8µM*,.,3.2µM*
CNC(=S)NCCc1ccccc1,-2%,3%,1%,.,-2%
CCOc1ccc(C(=O)C(c2ccccc2)N2CCOCC2)cc1 (configuration not stated),-3%,0%,9%,-2%,-1%
CCNC(=S)Nc1ccc(NC(=O)c2ccccc2O)cc1,12µM*,0%,-1%,.,15%
COc1ccc(NC(=O)c2cc(Br)ccc2Cl)c([N+](=O)[O-])c1,4%,5%,-3%,-10%,-3%
N/C(=N\OC(=O)c1cccc(F)c1)c1ccccc1,0.67µM*,?,26%,2%,17%
CNC(=O)c1cc2ccccc2o1,-3%,7%,-4%,22%,0%
CCOC(=O)c1cn2c(C)cccc2n1,1%,7%,4%,21%,-2%
C/C(=N\OC(=O)c1ccc(C)cc1)c1c(C)nc2cc(C)ccn12,0%,-4%,-3%,-2%,-3%
Cc1c(O)ccc(/C=N/Nc2nc(-c3cccnc3)nc3ccccc23)c1O,3.4µM*,12%,25%,.,18%
Clc1ccc(Cc2noc(-c3cccs3)n2)cc1,13µM*,6.5µM*,22%,0%,?
COCCn1c(SCc2nc3ccccc3s2)nc2ccccc21,12µM*,?,3.5µM*,10%,?
CNC(=O)c1[nH]nc2c1CCc1cc(OC)ccc1-2,17µM*,?,5µM*,.,?
N/C(=N\OC(=O)CCc1ccccc1)c1cccc(Br)c1,17µM*,1%,0%,-6%,-5%
COc1ccc(-c2nnc(N)s2)cc1,17µM*,?,23%,11%,22%
COc1ccc(S(=O)(=O)NCC(c2ccc(F)cc2)N2CCOCC2)cc1Br (configuration not stated),8%,0%,0%,.,-1%
COC(=O)c1cc2c(=O)c3ccccc3oc2nc1/C=C/N(C)C,?,-2%,0%,.,-3%
CO/N=C\c1cc(C(=O)c2ccc(Cl)cc2Cl)cn1C,-3%,4%,-3%,-11%,0%
O=C(O)COc1ccc(/C=C/C(=O)c2ccc3ccccc3c2)cc1,0.95µM*,8%,14%,.,3%
CC1CC(C)CN(C(=O)c2ccc3ccccc3c2)C1 (configuration not stated),-4%,1%,18%,.,1%
COc1cccc(-c2nc3ccc(C(=O)N4CCCC(O)C4)cc3o2)c1 (configuration not stated),15µM*,?,3.5µM*,.,4µM*
SMILES,FLuc counter,ELG1 genotoxic,Rab9 promoter act,SMN2 splice up,NPC1 promoter act
CCCCc1ccc(NC(=S)N2CCN(C)CC2)cc1,15µM*,0%,-2%,.,8%
COc1ccc(Cl)cc1-c1nc(-c2ccncc2)no1,1%,?,18%,28µM*,29%
CCOC(=O)c1ccc(NC(=O)CC2C(=O)N(c3ccccc3)C(=O)N2C2CCCCC2)cc1 (configuration not stated),4%,.,.,14%,.
O=C(OCc1ccccc1)N1CCCC1/C=C/CN1CCOCC1 (configuration not stated),5%,0%,0%,12%,-4%
COc1ccc(Cl)cc1NC(=O)CN(C)C(=O)Cc1n[nH]c(=O)c2ccccc12,2%,2%,-4%,.,1%
NC(N)=NS(=O)(=O)c1ccc(N/C=C\C(=O)c2ccncc2)cc1,0%,1%,-17%,.,0%
Cc1cc(C)cc(Nc2cc(C(=O)NCc3ccccc3)c3ccccc3n2)c1,4.8µM*,.,.,-9%,.
CC(C)c1ccc(/C=N/NC(=O)c2ccc(-n3cnnn3)cc2)cc1,5.4µM*,-6%,-1%,.,-1%
CC(=O)c1cccc(NC(=O)Nc2ccccc2)c1,12µM*,2%,16%,.,25%
C=CCNC(=O)/C=C/c1c(F)cccc1Cl,?,13%,?,14%,11%
CN(C)S(=O)(=O)c1cccc(C(=O)Nc2ccc(C(=O)Nc3cccc(S(N)(=O)=O)c3)cc2)c1,.,-1%,.,.,.
Clc1cccc(Nc2nc(-c3ccncc3)nc3ccccc23)c1,-1%,2%,-3%,.,-3%
O=C(N/N=C1\CCc2ccccc21)c1ccccc1Cl,11µM*,18µM*,2.8µM*,10µM*,2.2µM*
COc1cc(/C=C2\SC(=S)N(NC(=O)c3ccc(O)cc3)C2=O)ccc1O,3µM*,10%,3%,.,3%
COc1cc(/C=N/O)ccc1OCc1ccc(C(=O)O)cc1,0.054µM*,?,0.089µM*,0.4µM*,?
O=C(Nc1nnc(SCC(=O)N2CCOCC2)s1)c1ccccc1Cl,8.5µM*,13%,?,-7%,?
COc1ccc(Nc2nnc(SCC(=O)Nc3ccc4[nH]c(=O)[nH]c4c3)s2)cc1,2.4µM*,6%,11%,.,3%
O=Cc1cnc(N2CCCCC2)s1,-1%,4%,1%,9%,-3%
O=C(c1cc(-c2ccco2)on1)N1CCOCC1,?,?,?,20%,25%
O=C1C2C3C=CC(CC3)C2C(=O)N1c1ccc(Br)cc1[N+](=O)[O-] (configuration not stated),-3%,-5%,1%,.,0%
Cc1ccc(-c2cc(Cc3ccncc3)c(=O)[nH]n2)cc1,-4%,4%,-5%,.,0%
O=C(Nc1ccc2c(c1)OCO2)N1CCN(S(=O)(=O)c2ccc(Cl)cc2)CC1,1%,-11%,-4%,-9%,-2%
O=C(NC1CCC(O)CC1)c1ccc(-c2ccc(Cl)cc2)o1 (configuration not stated),11µM*,14%,?,.,?
O=C(c1cc(COc2ccc3c(c2)CCCC3)on1)N1CCCC1,11µM*,18µM*,4µM*,.,2.8µM*
O=C(O)c1sc2cc(C(F)(F)F)cnc2c1-c1cccs1,11µM*,-8%,-10%,6%,2%
Cc1ccc(C(=O)Nc2ncc(C)s2)s1,0.85µM*,?,?,.,0.45µM*
OCCOCCNc1ncnc2c1cnn2-c1ccccc1,?,-3%,?,-18%,2.2µM*
C/C(=C\C(=O)c1cccnc1)Nc1ccc(O)cc1,17µM*,16µM*,?,27%,?

# From PubChem
